Growth inhibition data for ten compounds are collected here from PubChem BioAssay (NCI).

The nature of assay [1]: NCI Yeast Anticancer Drug Screen. Data for the rad50 strain (AID 155).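 Note: 0% = growth of vehicle-only cultures of the same strain.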 As to conditions: S. cerevisiae rad50 strain growth inhibition, active compounds read high. In outline: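 Cells are treated with compound, grown, and their growth is then scored against vehicle-only cultures of the same repair-deficient yeast strain.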
A short description of assay [2]: NCI Yeast Anticancer Drug Screen. Data for the mec2-1 strain (AID 157). As to conditions: S. cerevisiae mec2-1 strain, active compounds read high. In outline:
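Using mec2-1 yeast: add compound, measure growth, express inhibition versus vehicle-treated cultures.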

Assay [3] is described as follows: NCI Yeast Anticancer Drug Screen. Data for the sgs1 mgt1 strain (AID 161).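 Note: 0% = growth of cultures given vehicle only.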 The settings on record: S. cerevisiae sgs1 mgt1 strain, active compounds read high. The essentials: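 Yeast cells carrying a defined DNA-repair defect were exposed to test compounds. Growth inhibition was measured relative to vehicle-treated controls.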
Assay [4] in a line: NCI Yeast Anticancer Drug Screen. Data for the cln2 rad14 strain (AID 165).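 Note: 0% = growth equal to vehicle treated cultures.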 The settings on record: S. cerevisiae cln2 rad14 strain, active compounds read high. The essentials:
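Yeast strain cln2 rad14, bearing defects in cell cycle control and DNA repair, serves as the test system; values reflect growth inhibition compared with vehicle.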

A short description of assay [5]: NCI Yeast Anticancer Drug Screen. Data for the bub3 strain (AID 167). The settings on record: S. cerevisiae bub3 mutant strain, active compounds read high. The essentials:
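Part of a panel of yeast mutants defective in DNA damage repair or cell cycle regulation. Each strain is grown with compound, and inhibition is calculated relative to solvent-treated cultures.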

Assay [6] in a line: NCI Yeast Anticancer Drug Screen. Data for the mlh1 rad18 strain (AID 175). As to conditions: S. cerevisiae mlh1 rad18 strain growth inhibition, active compounds read high. The essentials: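 Steps: expose repair-defective yeast to compound; measure growth; express inhibition against vehicle-treated controls.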
The mark [7] stands for this setting: at 5.0 µM (retest, dose inferred, filed as 0.5).
[8] abbreviates: at 50.0 µM (retest, dose inferred, filed as 5.0).

SMILES strings stand for the structures. The panel holds about 79,000 compounds, 15% with a hit somewhere; the sample as a whole holds those more often. Values without a mark were called inactive. Calls of active or inactive are those of the source. Cut-off read from the data, not from the text of the source: active = growth inhibition above about 70%; inactive = the rest.

For `O=C1C=C(OCC=C(C(F)(F)F)C(F)(F)F)C(=O)c2ccccc21`, the growth inhibition is -6% in assay [1] (setting [7]); 18% in assay [1] (setting [8]); 55.1% in assay [1] (at 50.0 µM); 27% in assay [2] (setting [7]); 68% in assay [2] (setting [8]); 64.8% in assay [2] (at 50.0 µM). Moreover, the growth inhibition in assay [3] (setting [7]) was 24%; in assay [3] (setting [8]), 74% (active); in assay [3] (at 50.0 µM), 66.9%; in assay [4] (setting [7]) it was -1%; in assay [4] (setting [8]), 25%; in assay [4] (at 50.0 µM), 49.4%. Moreover, the growth inhibition is 1% in assay [5] (setting [7]); 52% in assay [5] (setting [8]); 67.2% in assay [5] (at 50.0 µM); 45% in assay [6] (setting [7]); 67% in assay [6] (setting [8]); 80.3% (active) in assay [6] (at 50.0 µM).

On to `CC(C)n1nnc2c3ccccc3c3ccccc3c21`, for which the growth inhibition in assay [1] (setting [7]) is 3%; in assay [1] (setting [8]) it was 11%; in assay [1] (at 50.0 µM), -7.5%; in assay [2] (setting [7]) it was 5%; in assay [2] (setting [8]), -1%; in assay [2] (at 50.0 µM) it was 4.1%. In addition, the growth inhibition in assay [3] (setting [7]) was -2%; in assay [3] (setting [8]) it was 6%; in assay [3] (at 50.0 µM), 11.8%; in assay [4] (setting [7]) it was 15%; in assay [4] (setting [8]) it was 19%; in assay [4] (at 50.0 µM), -1.25%. In addition, the growth inhibition was 14% in assay [5] (setting [7]); 12% in assay [5] (setting [8]); 5.9% in assay [5] (at 50.0 µM); -10% in assay [6] (setting [7]); 15% in assay [6] (setting [8]); 0% in assay [6] (at 50.0 µM).

Regarding `Oc1ccc(-c2ccc3ccccc3c2)cc1`, the growth inhibition in assay [1] (setting [7]) is 2%; in assay [1] (setting [8]), 98% (active); in assay [1] (at 50.0 µM), 98.7% (active); in assay [2] (setting [7]), 6%; in assay [2] (setting [8]), 97% (active); in assay [2] (at 50.0 µM), 99.3% (active). For the same compound, the growth inhibition in assay [3] (setting [7]) is -3%; in assay [3] (setting [8]) it was 98% (active); in assay [3] (at 50.0 µM), 99.2% (active); in assay [4] (setting [7]), 3%; in assay [4] (setting [8]), 99% (active); in assay [4] (at 50.0 µM), 98.8% (active). The growth inhibition was 1% in assay [5] (setting [7]); 98% (active) in assay [5] (setting [8]); 99.2% (active) in assay [5] (at 50.0 µM); -2% in assay [6] (setting [7]); 99% (active) in assay [6] (setting [8]); 99.1% (active) in assay [6] (at 50.0 µM).

For the compound `CC/C=C\C/C=C\C/C=C\CCCCCCCC(=O)OCC(O)CO` (stereo not given), the growth inhibition in assay [1] (setting [7]) is 0%; in assay [1] (setting [8]), 4%; in assay [1] (at 50.0 µM), 22.9%; in assay [2] (setting [7]) it was 0%; in assay [2] (setting [8]), 37%; in assay [2] (at 50.0 µM) it was 88.1% (active). Further, the growth inhibition was 0% in assay [3] (setting [7]); 48% in assay [3] (setting [8]); 86.8% (active) in assay [3] (at 50.0 µM); 1% in assay [4] (setting [7]); 10% in assay [4] (setting [8]); 42.9% in assay [4] (at 50.0 µM). The growth inhibition was -2% in assay [5] (setting [7]); 83% (active) in assay [5] (setting [8]); 53.4% in assay [5] (at 50.0 µM); 2% in assay [6] (setting [7]); 24% in assay [6] (setting [8]); 52.5% in assay [6] (at 50.0 µM).

Regarding `O=P(O)(CN1CCN(CP(=O)(O)c2ccccc2)CCN(CP(=O)(O)c2ccccc2)CC1)c1ccccc1`, the growth inhibition in assay [1] (setting [7]) is 17%; in assay [1] (setting [8]) it was 65%; in assay [1] (at 50.0 µM), 86.7% (active); in assay [2] (setting [7]) it was 4%; in assay [2] (setting [8]) it was 61%; in assay [2] (at 50.0 µM) it was 81.8% (active). In addition, the growth inhibition was 11% in assay [3] (setting [7]); 51% in assay [3] (setting [8]); 85% (active) in assay [3] (at 50.0 µM); 12% in assay [4] (setting [7]); 58% in assay [4] (setting [8]); 60% in assay [4] (at 50.0 µM). For the same compound, the growth inhibition in assay [5] (setting [7]) is 30%; in assay [5] (setting [8]), 72% (active); in assay [5] (at 50.0 µM), 88.3% (active); in assay [6] (setting [7]), 22%; in assay [6] (setting [8]), 53%; in assay [6] (at 50.0 µM), 80.3% (active).

For the compound `CC1(C)CCN(CCOC(=O)C(c2ccccc2)C2C=CCCC2)C1` (stereo not given), the growth inhibition in assay [1] (setting [7]) is -3%; in assay [1] (setting [8]) it was 46%; in assay [1] (at 50.0 µM), 64.2%; in assay [2] (setting [7]), 25%; in assay [2] (setting [8]) it was 50%; in assay [2] (at 50.0 µM), 56.6%. Besides, the growth inhibition was 29% in assay [3] (setting [7]); 69% in assay [3] (setting [8]); 77% (active) in assay [3] (at 50.0 µM); 3% in assay [4] (setting [7]); 32% in assay [4] (setting [8]); 73.7% (active) in assay [4] (at 50.0 µM). The growth inhibition in assay [5] (setting [7]) was 4%; in assay [5] (setting [8]), 26%; in assay [5] (at 50.0 µM), 69.8%; in assay [6] (setting [7]), 38%; in assay [6] (setting [8]), 65%; in assay [6] (at 50.0 µM) it was 70%.

Regarding `Nc1cc2c(c[n+](CCCBr)c3ccccc23)c2ccccc12`, the growth inhibition in assay [1] (setting [7]) is 41%; in assay [1] (setting [8]) it was 98% (active); in assay [1] (at 50.0 µM), 66.8%; in assay [2] (setting [7]), 23%; in assay [2] (setting [8]) it was 99% (active); in assay [2] (at 50.0 µM), 64.6%. The growth inhibition in assay [3] (setting [7]) is 58%; in assay [3] (setting [8]) it was 99% (active); in assay [3] (at 50.0 µM), 68.2%; in assay [4] (setting [7]) it was 46%; in assay [4] (setting [8]) it was 98% (active); in assay [4] (at 50.0 µM) it was 33.1%. For the same compound, the growth inhibition was 52% in assay [5] (setting [7]); 99% (active) in assay [5] (setting [8]); 46.5% in assay [5] (at 50.0 µM); 24% in assay [6] (setting [7]); 98% (active) in assay [6] (setting [8]); 71.1% (active) in assay [6] (at 50.0 µM).

Regarding `CC(C)/C=C1\CCC(CN2CCOCC2)C1=O` (stereo not given), the growth inhibition is 24% in assay [1] (setting [7]); 36% in assay [1] (setting [8]); 72.1% (active) in assay [1] (at 50.0 µM); 18% in assay [2] (setting [7]); 26% in assay [2] (setting [8]); 28.4% in assay [2] (at 50.0 µM). For the same compound, the growth inhibition in assay [3] (setting [7]) was 22%; in assay [3] (setting [8]), 44%; in assay [3] (at 50.0 µM), 48.7%; in assay [4] (setting [7]), 23%; in assay [4] (setting [8]), 20%; in assay [4] (at 50.0 µM) it was 30.9%. For the same compound, the growth inhibition is 17% in assay [5] (setting [7]); 62% in assay [5] (setting [8]); 30.6% in assay [5] (at 50.0 µM); -5% in assay [6] (setting [7]); 71% (active) in assay [6] (setting [8]); 67.2% in assay [6] (at 50.0 µM).

`Cc1ccc2ccc3ccc(C)nc3c2n1`: the growth inhibition is 94% (active) in assay [1] (setting [7]); 93% (active) in assay [1] (setting [8]); 95.1% (active) in assay [1] (at 50.0 µM); 92% (active) in assay [2] (setting [7]); 94% (active) in assay [2] (setting [8]); 96.3% (active) in assay [2] (at 50.0 µM). Further, the growth inhibition is 93% (active) in assay [3] (setting [7]); 96% (active) in assay [3] (setting [8]); 96.5% (active) in assay [3] (at 50.0 µM); 91% (active) in assay [4] (setting [7]); 89% (active) in assay [4] (setting [8]); 94.3% (active) in assay [4] (at 50.0 µM). For the same compound, the growth inhibition is 96% (active) in assay [5] (setting [7]); 94% (active) in assay [5] (setting [8]); 97% (active) in assay [5] (at 50.0 µM); 94% (active) in assay [6] (setting [7]); 94% (active) in assay [6] (setting [8]); 95.8% (active) in assay [6] (at 50.0 µM).

On to `Cc1c(O)c(Br)c(Br)c(Br)c1Br`, for which the growth inhibition in assay [1] (setting [7]) was 82% (active); in assay [1] (setting [8]) it was 94% (active); in assay [1] (at 50.0 µM), 95.5% (active); in assay [2] (setting [7]) it was 78% (active); in assay [2] (setting [8]), 97% (active); in assay [2] (at 50.0 µM), 87.1% (active). Further, the growth inhibition was 81% (active) in assay [3] (setting [7]); 96% (active) in assay [3] (setting [8]); 96.1% (active) in assay [3] (at 50.0 µM); 93% (active) in assay [4] (setting [7]); 96% (active) in assay [4] (setting [8]); 94.7% (active) in assay [4] (at 50.0 µM). Besides, the growth inhibition in assay [5] (setting [7]) was 84% (active); in assay [5] (setting [8]), 96% (active); in assay [5] (at 50.0 µM), 93% (active); in assay [6] (setting [7]), 87% (active); in assay [6] (setting [8]) it was 95% (active); in assay [6] (at 50.0 µM), 94.1% (active).
